Inhibition data for 94 compounds are collected here from PubChem BioAssay AID2014 (Sanford-Burnham Center for Chemical Genomics, 2009).

This test addresses Polyadenylate-binding protein 1 (Homo sapiens) (UniProt P11940). As to the kind of experiment: blockers of PABP interaction with poly(A) – biochemical, fluorescence polarization, uHTS, primary screen (AID 2014).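 Note: calls also rest on retests at 20 µM and on dose response follow-up.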 The settings on record: PABP-poly(A) RNA binding, stronger effect = higher value. For orientation: In fluorescence polarisation assays a small probe gives low polarisation when free and higher when bound to something large.

The whole screen tested about 290,000 compounds, of which about 3,000 (1%) were called active. The rule behind the calls is not given here. For the sample, actives were picked, then their nearest neighbours and some compounds at random.

Polyadenylate-binding protein 1 (Homo sapiens), sequence (P11940 whole entry, looked up): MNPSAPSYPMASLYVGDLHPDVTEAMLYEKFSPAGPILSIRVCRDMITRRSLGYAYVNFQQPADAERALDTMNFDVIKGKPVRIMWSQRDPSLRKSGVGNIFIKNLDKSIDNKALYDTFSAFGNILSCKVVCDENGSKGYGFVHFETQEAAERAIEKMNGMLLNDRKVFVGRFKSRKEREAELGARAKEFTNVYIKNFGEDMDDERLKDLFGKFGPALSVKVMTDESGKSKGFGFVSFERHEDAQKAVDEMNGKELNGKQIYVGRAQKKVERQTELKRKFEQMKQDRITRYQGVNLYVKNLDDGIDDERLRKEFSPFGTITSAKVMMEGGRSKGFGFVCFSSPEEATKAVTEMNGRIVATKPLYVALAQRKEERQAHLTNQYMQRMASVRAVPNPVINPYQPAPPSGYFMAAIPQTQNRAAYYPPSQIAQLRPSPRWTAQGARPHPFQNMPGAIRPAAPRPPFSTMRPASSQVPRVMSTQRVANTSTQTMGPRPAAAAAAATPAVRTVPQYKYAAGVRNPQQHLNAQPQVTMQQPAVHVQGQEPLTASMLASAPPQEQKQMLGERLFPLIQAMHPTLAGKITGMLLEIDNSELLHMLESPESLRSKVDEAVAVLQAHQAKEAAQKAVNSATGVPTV

With `CCCN(c1ccc(C)cc1)c1nc(=O)c2cccnc2s1`, the inhibition (commonly the change of the read-out against control, counted positive when it falls) (at 35 µM) was 71.4% (active).
Still for that read-out and setting: for `Cc1cnc(C)c(N2CCN(C(=O)C3CCC(=O)N(CCc4cccc(F)c4)C3)CC2)n1` (centres undefined) the value was 4.1% (inactive).
The same measure, in the same setting: for `CC(=O)NC(Cc1ccc(F)c(F)c1)C(=O)NC1CCN(C(=O)c2ccc(C)cc2)CC1` (centres undefined) the value was 1.9% (inactive).
For the compound `COCCCNC(=O)Cc1ccc(-n2c(C)nc3cccnc32)cc1`, the inhibition is 36% (inactive) (at 35 µM) and 12% (confirmation repeats, at 20 µM).
In the case of `Nc1ccc(S(=O)(=O)NC(=O)c2ccccc2)cc1`, the inhibition was 50.5% (active) (at 35 µM) and 72.5% (confirmation repeats, at 20 µM).
`CN(C)CCN(C(=O)C1CCCCC1)c1nc2cc3c(cc2s1)OCO3`: the inhibition (at 35 µM) is 11% (inactive).
On the same count and under the same terms, for `CC1(C(=O)NCCc2c[nH]c3ccccc23)C=CC2(CCCCC2)N1C(=O)c1ccccc1` (centres undefined) the value was 4.3% (inactive).
On the same count and under the same terms, for `C/C=C(/C)C(=O)OC1Cc2c(ccc3ccc(=O)oc23)OC1(C)C` (centres undefined) the value was 5.5% (inactive); for `CC1(C)CC(=O)C(C2c3ccccc3S(=O)(=O)c3ccccc32)C(=O)C1`, 62.9% (active); for `COc1ccc(-c2csc(NC3OC(=O)c4ccccc43)n2)cc1` (centres undefined), -0.5% (inactive).
Consider `O=C(NCCCNCc1ccccc1)c1ccc(/C=N/O)nc1`, for which the inhibition (at 35 µM) was -3.1% (inactive).
On the same count and under the same terms, for `c1ccc(CSc2nnc(-c3ccco3)c(-c3ccco3)n2)cc1` the value was 74.8% (active); for `COc1cc(NC(=O)CSc2ccc(-c3cccnc3)nn2)cc(OC)c1`, 15.1% (inactive).
On the same count and under the same terms, for `C[C@@H]1CC[C@@]2(OC1)O[C@H]1C[C@H]3[C@@H]4CC=C5C[C@@H](O)[C@H](O)C[C@]5(C)C4CC[C@]3(C)[C@H]1[C@@H]2C` (some centres undefined) the value was 7.2% (inactive); for `COc1ccccc1/C=C/C(=O)NC1CC2CCC1C2` (centres undefined), 13.8% (inactive); for `O=S(=O)(c1ccc(Br)cc1)N1CCC(c2nc3ccccc3[nH]2)CC1`, 3.9% (inactive).
On the same count and under the same terms, for `Cc1ccc(C(=O)Nc2nnc(-c3cccs3)s2)cc1C` the value was 4.7% (inactive); for `CCOCc1nnc(NC(=O)CCS(=O)(=O)Cc2ccccc2)s1`, -0.4% (inactive).
For `CC(=O)NS(=O)(=O)c1ccccc1`, the inhibition (at 35 µM) is 8.1% (inactive).
Consider `CC(C)C[C@@H](CO)N1CCN(Cc2ccc(O)cc2)CCC1=O`, for which the inhibition (at 35 µM) was 1.4% (inactive).
The same measure, in the same setting: for `Cc1ccc2[nH]c3c(c2c1)CN(C(=O)CN1CCN(c2ccccc2)CC1)CC3` the value was 90.5% (active); for `CC(=O)c1ccc(OC(=O)N2CCOCC2)cc1`, -1.2% (inactive).
On the same count and under the same terms, for `O=C(Nc1cccnc1Cl)c1cc(-c2ccccc2O)on1` the value was -6.2% (inactive).
Still for that read-out and setting: for `Cc1cc(NC(=O)c2ccc(F)cc2)ccc1NC(=O)c1ccco1` the value was 1.1% (inactive).
Regarding `O=C(c1ccc(Br)o1)N(c1ccccn1)C1CCCCC1`, the inhibition is, setting by setting: (at 35 µM) -4.7% (active); (confirmation repeats, at 20 µM) 75.2%.
On to `O=C(NCCc1nnc2ccc(SCC(=O)N3CCOCC3)nn12)c1ccccc1`, for which the inhibition (at 35 µM) is 6.6% (inactive).
On the same count and under the same terms, for `COc1cc(/C=N\Nc2ccc([N+](=O)[O-])cn2)ccc1OCC(=O)O` the value was 13.3% (inactive).
As for `O=C(c1cc(=O)c2ccccc2o1)N1CCN(c2ccccc2)CC1`, the inhibition (at 35 µM) is 4.7% (inactive).
For the compound `O=C(CC(=O)Nc1ccc(Cl)c(Cl)c1)N/N=C/c1ccc(O)cc1`, the inhibition (at 35 µM) was 51.1% (active) and the inhibition (confirmation repeats, at 20 µM) worked out at 59.9%.
As for `CC1CCCCN1C(=O)CCS(=O)(=O)Cc1ccccc1` (centres undefined), where the note is “at 35 µM”, the inhibition is 9.6% (inactive).
Same read-out and setting: for `CC(C)c1ccccc1OCC(O)CN(CC(O)COc1cccc2ccccc12)C(C)C` (centres undefined) the value was 5.7% (inactive); for `Cc1[nH]c2ccccc2c1C(=O)CN1CCCC(C)C1` (centres undefined), 8.2% (inactive); for `O=C(NCCCc1ccccc1)c1cc(COc2c(F)cccc2F)on1`, -3.7% (inactive).
`O=C1CC(N2CCN(c3ccc(F)cc3)CC2)C(=O)N1c1ccccc1` (centres undefined): the inhibition (at 35 µM) was 48.8% (inactive).
`O=C(OCC1O[C@@H](OC(=O)c2cc(O)c(O)c(O)c2)[C@@H](OC(=O)c2cc(O)c(O)c(O)c2)[C@@H](OC(=O)c2cc(O)c(O)c(O)c2)[C@@H]1OC(=O)c1cc(O)c(O)c(O)c1)c1cc(O)c(O)c(O)c1` (some centres undefined): the inhibition (at 35 µM) is 88.2% (active).
On the same count and under the same terms, for `O=C(NC1CCCC1)C1CC(=O)N(c2ccc(F)cc2)C1` (centres undefined) the value was -2.5% (inactive); for `COc1cccc(Nc2ncccc2C(=O)O)c1`, 11.9% (inactive); for `O=C(CSc1ncn[nH]1)N/N=C/c1ccc(F)cc1`, -7.9% (inactive).
Same read-out and setting: for `C=CCNc1nnc(C)c2ccccc12` the value was -0.7% (inactive); for `COC(=O)c1sccc1NC(=O)c1ccc(Cl)cc1`, 4.7% (inactive).
On to `Cc1cc(/C=C2\SC(=O)N(C)C2=O)c(C)n1-c1cccc(C(=O)O)c1`, for which, for the setting “at 35 µM”, the inhibition is 67.4% (active).
On the same count and under the same terms, for `COc1ccc(-n2c(-c3ccc(OC)c(OC)c3)n[nH]c2=S)cc1` the value was 4.9% (inactive); for `CC1CCCCC1NC(=O)CCS(=O)(=O)c1ccc2c(c1)NC(=O)CO2` (centres undefined), 3.9% (inactive).
The same measure, in the same setting: for `Cc1nc2nc(SCC(=O)NCc3ccco3)nn2c(C)c1Cc1ccccc1` the value was 10.6% (inactive); for `O=C(Cc1cccs1)Nc1ccc([N+](=O)[O-])cc1`, 2.1% (inactive).
In the case of `S=C(NCc1cccs1)Nc1ccc(Cl)cc1`, the inhibition (at 35 µM) was -4.3% (inactive).
The same measure, in the same setting: for `Cc1ccc(C(=O)OC2CCCN(C)C2)cc1` (centres undefined) the value was -1.5% (inactive); for `O=[N+]([O-])c1cc(Cl)cc(/C=N/NC(=S)Nc2cc(S(=O)(=O)N3CCOCC3)ccc2Cl)c1O`, 70.2% (active); for `COc1cccc(S(=O)(=O)NCc2ccc(C(=O)NCc3ccccn3)cc2)c1`, 1.8% (inactive).
The same measure, in the same setting: for `CC1CCCN(CCCNC(=O)CN2C(=O)COc3ccc(S(=O)(=O)N4CCOCC4)cc32)C1` (centres undefined) the value was 2.3% (inactive).
The same measure, in the same setting: for `COc1ccc(Cc2nnc(SCC(=O)Nc3ccc(C)c(C)c3)o2)cc1OC` the value was -6.8% (inactive).
For the compound `Cc1cc(C)c2c3c(sc2n1)C(c1ccccc1)C(C#N)=C(N)O3` (centres undefined), the inhibition (at 35 µM) is 120% (active) and the inhibition (confirmation repeats, at 20 µM) was found to be 63.8%.
For the compound `NC(=O)c1c(NC(=O)CSc2nc(N)cc(=O)[nH]2)sc2c1CCCC2`, the inhibition (at 35 µM) was 9.6% (inactive).
As to `Cc1ccc2c(c1)N(CC(=O)N1CCOCC1)C(=O)CO2`, for the setting “at 35 µM”, the inhibition was 2.5% (inactive).
With `CCN(CC)c1ccc2oc(=O)c(C)nc2c1`, the inhibition reads like this: (at 35 µM) 116% (active); (confirmation repeats, at 20 µM) 62.7%.
With `Cc1ccc(OCC(=O)c2cc(C)n(Cc3ccco3)c2C)c([N+](=O)[O-])n1`, the inhibition is, setting by setting: (at 35 µM) 40.8% (inactive); (confirmation repeats, at 20 µM) 34.4%.
Take `COc1ccc(-c2nn(-c3ccccc3)cc2/C=C2/SC(=S)N(CCCC(=O)O)C2=O)c(C)c1`: under “at 35 µM”, the inhibition was 4.8% (inactive).
Still for that read-out and setting: for `CN1CCc2c(sc3c2c(NCc2ccco2)nc2nnnn23)C1` the value was 94.1% (active).
On the same count and under the same terms, for `Cc1cc(C)c2c(-c3ccc(F)cc3)c(C#N)c(=O)n(C)c2n1` the value was -5.1% (inactive); for `CCOC(=O)C1(CCOc2ccccc2)CCN(Cc2cc(OC)cc(OC)c2)CC1`, 10.8% (inactive); for `COc1cc(/C=C/C(=O)N2CCc3ccccc3C2)cc(OC)c1OC`, 2.6% (inactive).
In the case of `COc1ccc(-c2csc(Cc3nc(O)cs3)n2)cc1`, the inhibition reads like this: (at 35 µM) 70.4% (active); (confirmation repeats, at 20 µM) 52.3%.
In the case of `CCOC(=O)N1CCN(Cc2nc3cc(NC(=O)CC)ccc3n2CC)CC1`, the inhibition (at 35 µM) was 1.3% (inactive).
`COCCCNS(=O)(=O)c1cccc(S(=O)(=O)c2cccc(S(=O)(=O)NCCCOC)c2)c1`: the inhibition (at 35 µM) was -6.2% (inactive).
Same read-out and setting: for `Fc1cc(F)c2nc(Nc3nc4c(F)cccc4s3)sc2c1` the value was 0.5% (inactive).
Same read-out and setting: for `COc1ccccc1-c1noc(CSc2nc(C)cc(=O)[nH]2)n1` the value was 56.6% (active).
The same measure, in the same setting: for `O=C1CC(c2ccccc2)C(=O)N1c1cccc(O)c1` (centres undefined) the value was -5.5% (inactive); for `CC1(C)CC(=O)C=C(Nc2ccccc2)C1`, 2.3% (inactive); for `O=C(NCc1ccccn1)c1cc(Br)ccc1Cl`, 0.7% (inactive).
As to `CCOC(=O)N1CCC(N2Cc3cccc(C(=O)Nc4c(C)cccc4CC)c3C2=O)CC1`, the inhibition (at 35 µM) is -4.1% (inactive).
The same measure, in the same setting: for `CCC1CCCCN1C(=O)CSc1nc2c(c(=O)n1C)SC(C)C2` (centres undefined) the value was -9% (inactive); for `O=C(NCCCN1CCOCC1)c1cc(-c2ccccc2F)no1`, -8% (inactive); for `NC(=O)c1sc2nc3c(c(-c4ccccc4)c2c1N)CCC3`, -3.5% (inactive).
Same read-out and setting: for `CCNc1c(NS(=O)(=O)c2ccc(C3CCCCC3)cc2)c(=O)oc2ccccc12` the value was 2.8% (inactive).
For `COCC(C)n1c(C)cc(C(=O)COc2ccc(C)nc2[N+](=O)[O-])c1C` (centres undefined), the inhibition is, setting by setting: (at 35 µM) -2.1% (active); (confirmation repeats, at 20 µM) 57.1%.
Take `COC(=O)Cc1ccc(NC(=S)NCc2ccc(Cl)cc2)cc1`: the inhibition (at 35 µM) was 1.5% (inactive).
On the same count and under the same terms, for `Cc1c(NC(=O)c2c([N+](=O)[O-])cnn2C)c(=O)n(-c2ccccc2)n1C` the value was -1.3% (inactive).
Still for that read-out and setting: for `COCCn1c(N)c(N(Cc2ccccc2)C(=O)C2CCCCC2)c(=O)[nH]c1=O` the value was 4.9% (inactive); for `O=C(N/N=C/c1ccccc1O)/C(=C/c1ccccc1)CCO`, -0.9% (inactive); for `COc1ccc(C(=O)N(C)CC(O)c2ccccc2)cc1OC1CCN(C(C)=O)CC1` (centres undefined), -3.1% (inactive).
On to `O=[N+]([O-])c1ccccc1/C=C/CN1CCC(O)CC1`, for which the inhibition (at 35 µM) is 4.7% (inactive).
With `COC(=O)[C@H](Cc1ccccc1)NC(=O)Nc1ccc(OC)cc1`, the inhibition (at 35 µM) was -6.6% (inactive).
On the same count and under the same terms, for `O=C(O)c1cc(S(=O)(=O)N(Cc2ccccc2)c2cccc(C(F)(F)F)c2)ccc1Cl` the value was 7.3% (inactive); for `COc1cc(/C=C(/NC(=O)c2ccccc2)C(=O)Nc2cccc(O)c2)c([N+](=O)[O-])cc1OC`, -0.9% (inactive).
Consider `O=C(NCC(=O)N1CCN(c2ncc(C(F)(F)F)cc2Cl)CC1)c1ccc(Br)o1`, for which the inhibition (at 35 µM) is 3.4% (inactive).
The same measure, in the same setting: for `CC1CCN(S(=O)(=O)c2ccc3c(c2)n(C)c(=O)n3C)CC1` the value was -1.1% (inactive); for `COc1ccc(NS(=O)(=O)c2ccc(N3CCOCC3)c(NC(=O)c3ccccc3Br)c2)cc1`, 3.8% (inactive).
Regarding `COc1ccc(NC(=O)CCN2C(=O)/C(=C/c3ccc4c(c3)OCO4)SC2=S)cc1`, the inhibition (at 35 µM) is 28.4% (inactive).
Still for that read-out and setting: for `CN1/C(=c2/s/c(=C3/C(=O)N(c4ccccc4)NC3=Nc3ccccc3)n(C)c2=O)C(C)(C)c2ccccc21` the value was 79.2% (active).
As for `O=C(OCc1cc(Cl)ccc1OC(F)F)c1cccnc1`, the inhibition by setting is: (at 35 µM) 16.1% (active); (confirmation repeats, at 20 µM) 81.2%.
With `COc1ccc(-c2cc(C(=O)N3CCN(Cc4ccc5c(c4)OCO5)CC3)on2)cc1OC`, the inhibition (at 35 µM) is 6.7% (inactive).
Take `CC1CSc2nnc(CCc3ccccc3)n21` (centres undefined): the inhibition (at 35 µM) is -2.9% (inactive).
On the same count and under the same terms, for `Cc1cc(=O)oc(C)c1C(=O)Nc1cnc2ccccc2c1` the value was 104% (active); for `Cc1cc(NC(=O)CN2CCCC(C)C2)n(-c2nc3ccccc3s2)n1` (centres undefined), 5.3% (inactive).
